High-throughput results from PubChem BioAssay.
An excerpt weighted towards active compounds, which were near 6.9% of everything screened.
MCF10A rerep – inducers of DNA re-replication in MCF 10A breast cells; MCF 10A DNA re-replication, Hoechst nuclear intensity, 48 h; Potency, µM (doses to about 46.1 µM), inactives show at the highest dose activity, positive = re-replication, usual class: activators; 350,000 tested, 2.9% active; AID 624296; note: potency is the fitted concentration of half-maximal effect; % of control where 0% means no effect; nearly all actives have a fitted effect of over 50% in size
KB-3-1 tox – kills parental KB-3-1 adenocarcinoma cells | KB-3-1 viability, CellTiter-Glo ATP luminescence, 72 h | Potency, µM (top dose mostly 46.1 µM), usual class: cytotoxic | 400,000 tested, 1.4% active; note: potency is the fitted concentration of half-maximal effect; % is set by controls: 0 for no effect and ±100 for the full control effect; nearly all actives have a fitted effect of over 60% in size
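72 h, 37 °C compound treatment of KB-3-1 parental cells; CellTiter-Glo added, 10 min, luminescence read. Data corrected against DMSO-only plates and normalized before curve fitting.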
S-ASM inh – human S-ASM enzyme inhibition; P17405; placental ASM, HMU-PC fluorogenic substrate, 60 min; Potency, µM (titrated, usually from 57.5 µM), inactives show at the top dose activity change, negative = inhibition, hits mostly inhibitors; 340,000 tested, 0.006% active; note: potency is the fitted concentration of half-maximal effect
Target sequence (P17405 47-631 limits assumed): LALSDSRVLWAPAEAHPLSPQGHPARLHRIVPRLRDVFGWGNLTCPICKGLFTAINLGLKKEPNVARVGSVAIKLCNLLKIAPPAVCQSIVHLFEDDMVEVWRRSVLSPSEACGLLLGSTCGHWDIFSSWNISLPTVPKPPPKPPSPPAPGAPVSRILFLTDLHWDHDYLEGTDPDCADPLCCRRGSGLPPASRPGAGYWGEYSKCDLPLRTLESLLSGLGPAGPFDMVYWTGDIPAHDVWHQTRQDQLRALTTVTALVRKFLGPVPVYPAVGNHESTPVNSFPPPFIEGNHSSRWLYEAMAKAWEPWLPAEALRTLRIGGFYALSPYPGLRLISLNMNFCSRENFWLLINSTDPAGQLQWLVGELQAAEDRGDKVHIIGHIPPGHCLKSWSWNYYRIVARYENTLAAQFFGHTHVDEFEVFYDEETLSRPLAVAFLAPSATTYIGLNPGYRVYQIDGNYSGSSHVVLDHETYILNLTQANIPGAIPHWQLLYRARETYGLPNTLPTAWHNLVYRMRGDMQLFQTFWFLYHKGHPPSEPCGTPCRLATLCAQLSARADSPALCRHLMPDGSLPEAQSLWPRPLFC
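Fluorescence read-out (Ex 386 nm, Em 447 nm) after stopping the reaction at pH 10. Enzyme: ASM from human placenta; substrate HMU-PC0, 9 uM final; 60 min, 37 °C. Compound preincubation 10 min, ambient temperature.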
KB-V1 cytotox – kills drug-selected multidrug resistant KB-V1 cells; AID 1347076; KB-V1 MDR cells viability, CellTiter-Glo, 72 h; Potency, µM (highest dose often 46.1 µM), most hits filed as cytotoxic; 400,000 tested, 3.4% active; note: potency is the fitted concentration of half-maximal effect; % is set by controls: 0 for no effect and ±100 for the full control effect; nearly all actives have a fitted effect of over 60% in size
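Following 72 h at 37 degrees C with compound, KB-V1 cell viability was read by CellTiter-Glo luminescence, medium being phenol-red-free DMEM plus 10% FBS; concentration-response parameters came from normalized, curve-fitted qHTS data.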
SW480 rerep – induces DNA re-replication in SW480 colon adenocarcinoma cells | Potency, µM (top dose mostly 46.1 µM), without a hit: at the highest dose re-replication activation, actives largely listed as activators | 340,000 tested, 1.8% active | SW480 DNA re-replication, Hoechst DNA content imaging, 48 h; note: potency is the fitted concentration of half-maximal effect; % of control where 0% means no effect; nearly all actives have a fitted effect of over 55% in size
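Per well, 250 cells were exposed to pinned compound for 48 hr. Nuclear DNA was visualised with Hoechst (40 min, 37 C) and total object intensity recorded by fluorescence scanning.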
Giardia kill – Giardia lamblia killing; 340,000 tested, 0.15% active; AID 540267; activity change, % at 7.66 µM, hits read low; Giardia lamblia trophozoite viability; in the data active = activity change below about -80%; inconclusive = between about -30% and that limit;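 note: parasites exposed to compound for two days anaerobically before the ATP read; % is set by controls: 0 for no effect and ±100 for the full control effect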
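Media and compound were dispensed first, then trophozoites at 100 cells/well; plates sat 48 hrs at 37 deg C without oxygen before ATP luminescence reagent was added and read after 15-30 min at room temperature.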
Starred values were filed as active, the others as inactive. Unless noted, calls come from the whole dose curve; as a rule, active = well fitted curve in the direction sought with a large enough effect; inconclusive = small, poorly fitted or top-dose-only effect, or another doubt; inactive = no such curve, though single readings can be large; an effect the other way counts as inactive or inconclusive.

How did Cc1cccc(NC(=O)N2CCC(c3nc4ccccc4o3)CC2)c1 do in these assays?
MCF10A rerep: -10%; KB-3-1 tox: inactive; S-ASM inh: -3%; KB-V1 cytotox: 18µM*; SW480 rerep: -8%; Giardia kill: -19

What do the screens show for `C/C(=N\NC(=O)c1c([N+](=O)[O-])c(C)nn1C)c1ccc(NC(=O)c2ccc(C)o2)cc1`?
MCF10A rerep: 2%; KB-3-1 tox: inactive; S-ASM inh: -2%; KB-V1 cytotox: inactive; SW480 rerep: inconclusive; Giardia kill: -11

How did CCN(Cc1ccccc1)C(=O)Cn1c(=O)n(-c2ccc(F)c(Cl)c2)c(=O)c2sc3ccccc3c21 do in these assays?
KB-3-1 tox: inactive; KB-V1 cytotox: inconclusive

Results for O=C(CNC(=S)NC(=O)c1ccc(Cl)cc1)c1ccccc1 ?
MCF10A rerep: -28%; KB-3-1 tox: inactive; S-ASM inh: -4%; KB-V1 cytotox: inactive; SW480 rerep: -32%; Giardia kill: inconclusive

Results for CCOC(=O)CN1C(=O)/C(=C/c2c(F)cccc2Cl)Oc2ccccc21 ?
MCF10A rerep: 21µM*; KB-3-1 tox: inconclusive; S-ASM inh: 31%; KB-V1 cytotox: inactive; SW480 rerep: inconclusive; Giardia kill: 16

How did CSc1nc(NCC(C)C)c2c3c(sc2n1)CN(C)CC3 do in these assays?
MCF10A rerep: 15%; KB-3-1 tox: inactive; S-ASM inh: 392%; KB-V1 cytotox: 18µM*; SW480 rerep: 6%; Giardia kill: -3

Results for Cc1cc(C)c(NC(=O)CSC2=Nc3ccccc3C3=NC(CC(=O)NCc4cccs4)C(=O)N23)c(C)c1 (centres undefined) ?
KB-3-1 tox: inactive; KB-V1 cytotox: inactive

Results for CC(C)COC(=O)c1ccc2c(c1O)C(=O)c1ccccc1C2=O ?
MCF10A rerep: inconclusive; KB-3-1 tox: inactive; S-ASM inh: -19%; KB-V1 cytotox: 15µM*; SW480 rerep: inconclusive; Giardia kill: -14

Results for Cc1cc(C)cc(NS(=O)(=O)c2ccc(NC(=O)C3CCCCC3C(=O)O)cc2)c1 (centres undefined) ?
MCF10A rerep: 25%; KB-3-1 tox: inactive; S-ASM inh: 28%; KB-V1 cytotox: inactive; SW480 rerep: -2%; Giardia kill: -1

How did CCOc1ccc(OCC)c(NC(=O)CSc2nc3c(c(=O)n(C)c(=O)n3C)n2CC)c1 do in these assays?
MCF10A rerep: -11%; KB-3-1 tox: inactive; S-ASM inh: -5%; KB-V1 cytotox: inconclusive; SW480 rerep: -5%; Giardia kill: 8

Results for N#Cc1cc(N2CCCCC2)c([N+](=O)[O-])cc1C#N ?
MCF10A rerep: inconclusive; KB-3-1 tox: inactive; S-ASM inh: -5%; KB-V1 cytotox: inactive; SW480 rerep: 11%; Giardia kill: 23

Results for COc1ccccc1C1CCN(C(=O)c2ccccc2)CC1 ?
MCF10A rerep: inconclusive; KB-3-1 tox: inactive; S-ASM inh: -1%; KB-V1 cytotox: inactive; SW480 rerep: -6%; Giardia kill: -13

How did c1ccc(CNc2ccc3c(c2)ncn3C2CCCCC2)nc1 do in these assays?
MCF10A rerep: 21µM*; KB-3-1 tox: inactive; S-ASM inh: -3%; KB-V1 cytotox: inactive; SW480 rerep: 23µM*; Giardia kill: -2

How did O=C(Nc1ccc2c(c1)N(S(=O)(=O)c1cccs1)CCC2)c1c(F)cccc1F do in these assays?
MCF10A rerep: 12%; KB-3-1 tox: inactive; S-ASM inh: -6%; KB-V1 cytotox: inactive; SW480 rerep: 0%; Giardia kill: -6

How did CCOc1ccc(NC(=O)CCC(=O)NNC(=O)COc2ccc(C)cc2)cc1 do in these assays?
MCF10A rerep: -4%; KB-3-1 tox: inactive; S-ASM inh: -1%; KB-V1 cytotox: inactive; SW480 rerep: -1%; Giardia kill: 17

How did O=C(CSc1nc2ccccc2[nH]1)N1c2ccccc2Sc2ccccc21 do in these assays?
MCF10A rerep: -2%; KB-3-1 tox: inactive; S-ASM inh: -5%; KB-V1 cytotox: 12µM*; SW480 rerep: 9%; Giardia kill: 1

How did CCCCN1C=C(C(=O)OC)C(c2ccccc2C(F)(F)F)C(C(=O)OC)=C1 do in these assays?
MCF10A rerep: 2.9µM*; KB-3-1 tox: inactive; S-ASM inh: inactive; KB-V1 cytotox: inactive; SW480 rerep: 9.2µM*; Giardia kill: 19

What do the screens show for `O=C(Nc1cc2ccc(O)cc2oc1=O)c1ccccc1`?
KB-3-1 tox: inactive; KB-V1 cytotox: inactive

Results for O=C(N/N=C/c1ccc(O)cc1O)/C(=C/c1ccccc1)CCO ?
MCF10A rerep: 18µM*; KB-3-1 tox: inactive; KB-V1 cytotox: inconclusive; SW480 rerep: inconclusive; Giardia kill: -11

Results for CCn1cc(C(=O)N2CCN(c3cccc(Cl)c3)CC2)c(=O)c2cc(S(=O)(=O)N3CCC(C)CC3)ccc21 ?
KB-3-1 tox: inactive; KB-V1 cytotox: inactive

How did COC(=O)c1ccc(N2CN=C(c3ccc(C)cc3)NC2=S)cc1 do in these assays?
MCF10A rerep: 26µM*; KB-3-1 tox: inactive; S-ASM inh: -8%; KB-V1 cytotox: inactive; SW480 rerep: -1%; Giardia kill: -5

Results for COc1cccc(CC(=O)Nc2cccc3ccccc23)c1 ?
MCF10A rerep: -13%; KB-3-1 tox: inactive; S-ASM inh: -2%; KB-V1 cytotox: inactive; SW480 rerep: -131%; Giardia kill: 7

Results for COc1ccc(S(=O)(=O)N2CCN(Cc3cc4c(cc3Br)OCCO4)CC2)cc1 ?
MCF10A rerep: 24%; KB-3-1 tox: inactive; S-ASM inh: 0%; KB-V1 cytotox: 15µM*; SW480 rerep: -1%; Giardia kill: -12

How did Cc1nn2c(=O)cc(COC(=O)c3cccs3)nc2s1 do in these assays?
KB-3-1 tox: inactive; KB-V1 cytotox: inactive

Results for O=C(OCc1cccc(Cl)c1)c1cc([N+](=O)[O-])ccc1N1CCOCC1 ?
MCF10A rerep: inconclusive; KB-3-1 tox: inconclusive; S-ASM inh: -14%; KB-V1 cytotox: inconclusive; SW480 rerep: inconclusive; Giardia kill: -8

How did CC(CC(=O)Nc1ccc2c(c1)c(=O)n(C)n2Cc1ccc(F)cc1)C(F)(F)F (centres undefined) do in these assays?
KB-3-1 tox: inactive; KB-V1 cytotox: inactive

How did COc1ccc(C(CNc2ccc(S(=O)(=O)N3CCN(C)CC3)cc2[N+](=O)[O-])N(C)C)cc1 (centres undefined) do in these assays?
MCF10A rerep: 4%; KB-3-1 tox: inactive; S-ASM inh: -5%; KB-V1 cytotox: inconclusive; SW480 rerep: -3%; Giardia kill: inconclusive

What do the screens show for `O=C(CSc1nc2ccc(NC(=O)CSc3nnnn3Cc3ccccc3)cc2s1)Nc1ccccc1`?
MCF10A rerep: inconclusive; KB-3-1 tox: inactive; S-ASM inh: -6%; KB-V1 cytotox: inactive; SW480 rerep: -3%; Giardia kill: 4
